As a reminder, the AC50 is the concentration at which the activity in the assay is half-maximal.

Experimental findings from PubChem BioAssay (EPA / NIEHS) are described below.

Calls of active or inactive are those of the source. Rule for the calls: active = hit-call score of the fitted dose curve at least 0.9, where 1 is the maximum; inactive = score below 0.9.

A short description of one test: CCTE_Shafer_MEA_acute_cross_correlation_HWHM: CCTE's Neural Acute Assay for Cross Correlation at Half Width at Half Maximum, Shafer Lab (AID 2284026).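 For outcome: spontaneous network firing of rat primary cortical neurons on multiwell microelectrode arrays.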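 Note: hits are a decrease in cross-correlogram half width relative to DMSO.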 The gist of the method: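 Primary cortex (rat), MEA, DIV 13/15; compound 0.03-40 uM; 40 min pre + 40 min post at 37 C; spike threshold 8x rms; wells need ≥10 active electrodes; endpoint = % change in cross-correlogram HWHM vs baseline, DMSO negative control.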
As to `Nc1nc(=S)c2[nH]cnc2[nH]1`, the AC50 was 32.2 µM (active).
As for `CCc1cc(C2=C(C(=O)O)N(c3ccccc3C(F)(F)F)S(=O)(=O)c3ccccc32)cc2c1OCO2`, the result was inactive.
Turning to `Cc1ccc(-c2cc(C(F)(F)F)nn2-c2ccc(S(N)(=O)=O)cc2)cc1`, the concentration at half-maximal activity (AC50) was 20 µM (active).
Turning to `OCC(CO)n1cnc(-c2ccc(F)cc2)c1-c1ccnc(Oc2ccccc2)n1`, the molecule was called inactive.
As for `CN(C)C(=O)NC1(c2ccccc2)CCN(CCC[C@]2(c3ccc(Cl)c(Cl)c3)CCCN(C(=O)c3ccccc3)C2)CC1`, the AC50 is 8.86 µM (active).
In the case of `CN(C)C(=O)NC1(c2ccccc2)CCN(CC[C@@]2(c3ccc(F)c(F)c3)CN(C(=O)c3ccccc3)CCO2)CC1`, the AC50 was 20 µM (active).
Consider `CCN(CC)CCOc1ccc(C(=C(Cl)c2ccccc2)c2ccccc2)cc1`, for which the molecule was called inactive.
On to `Cc1c(C)c2c(c(C)c1O)CCC(C)(COc1ccc(CC3SC(=O)NC3=O)cc1)O2` (stereo unspecified), for which the AC50 is 29.7 µM (active).
Take `CN(C)CCCN1c2ccccc2Sc2ccc(Cl)cc21`: the AC50 is 31.5 µM (active).
Turning to `CCCCC(CC)COP(=O)(OCC(CC)CCCC)OCC(CC)CCCC` (stereo unspecified), the call was inactive.
For the molecule `Cc1cc(SC2=C(O)C[C@@](CCc3ccc(N)cc3)(C(C)C)OC2=O)c(C(C)(C)C)cc1CO`, the result was inactive.
As to `CSc1ccc(Oc2ccc(S(N)(=O)=O)cc2CN(C)C)cc1C`, the AC50 was 31.7 µM (active).
Consider `CCCC(=O)O`, for which the molecule was classed as inactive.
The same measure, in the same setting: the same measure for `CC1=C(C)S(=O)(=O)CCS1(=O)=O`: “inactive”; for `O=C1OC(c2ccc(O)cc2)(c2ccc(O)cc2)c2ccccc21`: “inactive”.
Regarding `NC(=Nc1ccccc1)Nc1ccccc1`, the AC50 was 20 µM (active).
On to `Oc1ccc(O)cc1`, for which the molecule was classed as inactive.
Same read-out and setting: the same measure for `O=C(O)CN(CC(=O)O)CC(=O)O`: “inactive”.
Same read-out and setting: the same measure for `c1ccc2occc2c1`: “inactive”; for `CC(C)COC(=O)CCCCC(=O)OCC(C)C`: “inactive”; for `CC(C)NCC(O)c1ccc(O)c(O)c1` (stereo unspecified): “inactive”.
For `COC(=O)[C@H]1[C@H]2C[C@@H]3c4[nH]c5cc(OC)ccc5c4CCN3C[C@H]2C[C@@H](OC(=O)c2cc(OC)c(OC)c(OC)c2)[C@@H]1OC`, the AC50 was 20 µM (active).
Turning to `C/C=C/c1ccc(OC)cc1`, the molecule was called inactive.
Consider `Cc1cc(Cc2ccc(N)c(C)c2)ccc1N`, for which the AC50 was 26 µM (active).
The same measure, in the same setting: the same measure for `COc1ccc(OC(F)(F)F)cc1CN[C@H]1CCCN[C@H]1c1ccccc1`: 3.09 µM (active).
Take `CC(N)=O`: the call was inactive.
`Cc1ccc(C(C)(C)C)c(O)c1`: the AC50 was 11.8 µM (active).
Turning to `O=C(N[C@@H](c1ccccc1)[C@@H]1CCCCN1)c1cccc(C(F)(F)F)c1Cl`, the concentration at half-maximal activity (AC50) was 9.13 µM (active).

Another test is described as follows: CCTE_Shafer_MEA_acute_synchrony_index: CCTE's Neural Acute Assay for Synchrony, Shafer Lab (AID 2284027).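 Note: network synchrony index of spontaneous spiking in primary rat cortical neurons on MEAs; fitted for loss of signal so actives lower synchrony relative to DMSO.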 A digest of the protocol:
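Primary rat cortical neurons on 16-electrode MEA wells were recorded 40 min at baseline (DIV 13 or 15) and 40 min after compound (0.03-40 uM) at 37 C. Synchrony index (0-1) expressed as percent change from baseline, versus DMSO.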
For `Nc1nc(=S)c2[nH]cnc2[nH]1`, the AC50 was 3.98 µM (active).
As for `CCc1cc(C2=C(C(=O)O)N(c3ccccc3C(F)(F)F)S(=O)(=O)c3ccccc32)cc2c1OCO2`, the molecule was classed as inactive.
As to `Cc1ccc(-c2cc(C(F)(F)F)nn2-c2ccc(S(N)(=O)=O)cc2)cc1`, the molecule was classed as inactive.
Still for that read-out and setting: the same measure for `OCC(CO)n1cnc(-c2ccc(F)cc2)c1-c1ccnc(Oc2ccccc2)n1`: “inactive”.
Consider `CN(C)C(=O)NC1(c2ccccc2)CCN(CCC[C@]2(c3ccc(Cl)c(Cl)c3)CCCN(C(=O)c3ccccc3)C2)CC1`, for which the AC50 is 6.12 µM (active).
`CN(C)C(=O)NC1(c2ccccc2)CCN(CC[C@@]2(c3ccc(F)c(F)c3)CN(C(=O)c3ccccc3)CCO2)CC1`: the molecule was called inactive.
Still for that read-out and setting: the same measure for `CCN(CC)CCOc1ccc(C(=C(Cl)c2ccccc2)c2ccccc2)cc1`: “inactive”.
Take `Cc1c(C)c2c(c(C)c1O)CCC(C)(COc1ccc(CC3SC(=O)NC3=O)cc1)O2` (stereo unspecified): the AC50 was 35.5 µM (active).
As to `CN(C)CCCN1c2ccccc2Sc2ccc(Cl)cc21`, the AC50 is 32.2 µM (active).
On to `CCCCC(CC)COP(=O)(OCC(CC)CCCC)OCC(CC)CCCC` (stereo unspecified), for which the molecule was classed as inactive.
Same read-out and setting: the same measure for `Cc1cc(SC2=C(O)C[C@@](CCc3ccc(N)cc3)(C(C)C)OC2=O)c(C(C)(C)C)cc1CO`: “inactive”.
For `CSc1ccc(Oc2ccc(S(N)(=O)=O)cc2CN(C)C)cc1C`, the AC50 was 31.3 µM (active).
Consider `CCCC(=O)O`, for which the call was inactive.
With `CC1=C(C)S(=O)(=O)CCS1(=O)=O`, the molecule was called inactive.
Consider `O=C1OC(c2ccc(O)cc2)(c2ccc(O)cc2)c2ccccc21`, for which the AC50 is 28.5 µM (active).
Take `NC(=Nc1ccccc1)Nc1ccccc1`: the molecule was classed as inactive.
In the case of `Oc1ccc(O)cc1`, the outcome was inactive.
The same measure, in the same setting: the same measure for `O=C(O)CN(CC(=O)O)CC(=O)O`: “inactive”; for `c1ccc2occc2c1`: “inactive”; for `CC(C)COC(=O)CCCCC(=O)OCC(C)C`: “inactive”.
As for `CC(C)NCC(O)c1ccc(O)c(O)c1` (stereo unspecified), the molecule was called inactive.
`COC(=O)[C@H]1[C@H]2C[C@@H]3c4[nH]c5cc(OC)ccc5c4CCN3C[C@H]2C[C@@H](OC(=O)c2cc(OC)c(OC)c(OC)c2)[C@@H]1OC`: the AC50 is 4.97 µM (active).
Consider `C/C=C/c1ccc(OC)cc1`, for which the result was inactive.
For the molecule `Cc1cc(Cc2ccc(N)c(C)c2)ccc1N`, the AC50 was 20 µM (active).
As for `COc1ccc(OC(F)(F)F)cc1CN[C@H]1CCCN[C@H]1c1ccccc1`, the outcome was inactive.
Still for that read-out and setting: the same measure for `CC(N)=O`: “inactive”; for `Cc1ccc(C(C)(C)C)c(O)c1`: “inactive”.
For the molecule `O=C(N[C@@H](c1ccccc1)[C@@H]1CCCCN1)c1cccc(C(F)(F)F)c1Cl`, the AC50 was 5 µM (active).
